Test results taken from the supplement of paper PMC10849652.
Of roughly 7,900 targets only a part is listed; those with a hit were picked by preference. About 0.6% of all pairs of compound and target were hits.

What was measured:
Assay in all cases: log2 fold change, soluble protein after heating vs DMSO (PISA); higher = thermal stabilisation; K562 cells, 10 uM, 30 min; active = over 0.2 and 3.5 SD of the protein, either way, in both replicates (recomputed)
erlotinib = compound: C#Cc1cccc(Nc2ncnc3cc(OCCOC)c(OCCOC)cc23)c1 [erlotinib]
Method in brief: (§1)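 K562 cells (2×10^6 cells/mL) were treated with 10 μM compound for 30 min, and aliquots were heated for 3 min over 48°C-58°C. Pooled aliquots were extracted in PBS with 0.5% NP-40 at 4°C, and the supernatant after 21,000xg for 90 min was measured by TMTpro 16plex LC-MS/MS with channel sums equalised. Reported thermal stability, relative to control samples and from duplicates, is a log2 fold change.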

[1] = compound: C/C(=N\NC(=O)C1=CC(=CC=C1)S(=O)(=O)N2CCOCC2)/C3=C(C=CC(=C3)Cl)O
Method in brief: as §1

[2] = compound: C1=CC(=C(C=C1Cl)C2=NC3=NC=CN=C3C(=N2)NC4=CC=NC=C4)F
Method in brief: as §1

[3] = compound: C1=CC(=CC=C1C2=NC3=C(N2)C=C(C=C3)C(=O)N)OC4=CC=C(C=C4)Cl
Method in brief: as §1

[4] = compound: C1=CC2=C(C=CC(=C2)/C=C\3/C(=O)NC(=NCC4=CC=CS4)S3)N=C1
Method in brief: as §1

[5] = compound: C1=CC2=NC=CN=C2C=C1/C=C/3\C(=O)NC(=O)S3
Method in brief: as §1

[6] = compound: C1=CC=C(C=C1)C2=NC(=C(N2)C3=CC=NC=C3)C4=CC(=C(C=C4)Cl)O
Method in brief: as §1

[7] = compound: C1=CC=C2C(=C1)C3=NNC4=CC=CC(=C43)C2=O
Method in brief: as §1

[8] = compound: C1CCN(C1)C(=O)NC2=CC=CC(=C2)NC3=NC=C(C(=N3)NCCC4=CN=CN4)Br
Method in brief: as §1

[9] = compound: C1CN(CCC1(CC2=CC=C(C=C2)Cl)N)C3=NC=NC4=C3C=CN4
Method in brief: as §1

IRAK-1-4 Inhibitor I = compound: C1COCCN1CCN2C3=CC=CC=C3N=C2NC(=O)C4=CC(=CC=C4)[N+](=O)[O-] [IRAK-1-4 Inhibitor I]
Method in brief: as §1

ibrutinib = compound: C=CC(=O)N1CCC[C@@H](n2nc(-c3ccc(Oc4ccccc4)cc3)c3c(N)ncnc32)C1 [ibrutinib]
Method in brief: as §1

[10] = compound: CC(=O)c1cnc2ccc(-c3cc(Cl)c(O)c(Cl)c3)nc2c1N[C@H]1CC[C@H](CN(C)C)CC1
Method in brief: as §1

ralimetinib = compound: CC(C)(C)Cn1c(N)nc2ccc(-c3[nH]c(C(C)(C)C)nc3-c3ccc(F)cc3)nc21 [ralimetinib]
Method in brief: as §1

[11] = compound: CC(C)(O)CC(=O)NCCn1ccc2ncnc(Nc3ccc(Oc4cccc(C(F)(F)F)c4)c(Cl)c3)c21
Method in brief: as §1

[12] = compound: CC(C)C1=C2N=C(C=C(N2N=C1)NCC3=CC=CC=C3)NCCCCCCN
Method in brief: as §1

[13] = compound: CC(C)C[C@@H](C=O)NC(=O)[C@H](CC(C)C)NC(=O)[C@H](CC(C)C)NC(=O)OCc1ccccc1
Method in brief: as §1

pinometostat = compound: CC(C)N(C[C@H]1O[C@@H](n2cnc3c(N)ncnc32)[C@H](O)[C@@H]1O)[C@H]1C[C@@H](CCc2nc3cc(C(C)(C)C)ccc3[nH]2)C1 [pinometostat]
Method in brief: as §1

[14] = compound: CC1=C(C(CC(=O)N1)C2=CC=C(C=C2)C(F)(F)F)C(=O)NC3=C(C=C4C(=C3)C=NN4)F
Method in brief: as §1

[15] = compound: CC1=C(C2=C(C=C1)C(=O)C3=CC=CC=C3N2CCCN)C
Method in brief: as §1

Measured: log2 fold change

CDK13 (UniProt Q14004)
active: [10] -0.52
inactive: erlotinib -0.064 | [1] 0.039 | [2] -0.147 | [3] 0.028 | [4] -0.126 | [5] -0.014 | [6] -0.012 | [7] -0.212 | [8] -0.006 | [9] -0.129 | IRAK-1-4 Inhibitor I -0.05 | ibrutinib 0.024 | ralimetinib 0.199 | [11] 0.031 | [12] -0.171 | [13] 0.081 | pinometostat 0.043 | [14] 0.013 | [15] -0.017

C4orf33 (UniProt Q8N1A6)
UniProt Q8N1A6, sequence (Q8N1A6 whole entry, looked up): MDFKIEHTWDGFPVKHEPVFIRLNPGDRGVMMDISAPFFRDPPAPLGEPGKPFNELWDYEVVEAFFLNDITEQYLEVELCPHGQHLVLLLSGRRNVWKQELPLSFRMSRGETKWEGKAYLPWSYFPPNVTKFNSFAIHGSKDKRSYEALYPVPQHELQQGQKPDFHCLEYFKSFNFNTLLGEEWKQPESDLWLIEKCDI
inactive: erlotinib -0.026 | [1] 0.023 | [2] 0.052 | [3] 0.138 | [4] 0.072 | [6] -0.092 | [7] 0.016 | [8] 0.017 | [9] 0.06 | IRAK-1-4 Inhibitor I 0.038 | ibrutinib 0.137 | [10] -0.049 | ralimetinib -0.073 | [11] 0.005 | [12] -0.076 | [13] 0.032 | pinometostat 0 | [14] -0.01 | [15] -0.03
active: [5] -0.287

CBX1 (UniProt P83916)
UniProt P83916, sequence (P83916 whole entry, looked up): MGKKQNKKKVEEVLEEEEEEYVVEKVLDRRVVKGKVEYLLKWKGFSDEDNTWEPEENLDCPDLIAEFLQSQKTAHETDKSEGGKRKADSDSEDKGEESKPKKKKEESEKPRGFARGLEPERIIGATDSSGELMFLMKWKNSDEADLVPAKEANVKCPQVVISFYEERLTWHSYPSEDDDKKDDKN
inactive: erlotinib 0.025 | [1] -0.044 | [2] 0.022 | [3] 0.072 | [4] 0.004 | [5] 0.089 | [6] -0.055 | [7] -0.026 | [8] -0.007 | [9] -0.027 | IRAK-1-4 Inhibitor I -0.105 | ibrutinib -0.001 | [10] -0.038 | ralimetinib -0.054 | [11] 0.013 | [12] 0.034 | [13] -0.007 | pinometostat -0.143 | [14] -0.026
active: [15] -0.288

CCNH (UniProt P51946)
UniProt P51946, sequence (P51946 whole entry, looked up): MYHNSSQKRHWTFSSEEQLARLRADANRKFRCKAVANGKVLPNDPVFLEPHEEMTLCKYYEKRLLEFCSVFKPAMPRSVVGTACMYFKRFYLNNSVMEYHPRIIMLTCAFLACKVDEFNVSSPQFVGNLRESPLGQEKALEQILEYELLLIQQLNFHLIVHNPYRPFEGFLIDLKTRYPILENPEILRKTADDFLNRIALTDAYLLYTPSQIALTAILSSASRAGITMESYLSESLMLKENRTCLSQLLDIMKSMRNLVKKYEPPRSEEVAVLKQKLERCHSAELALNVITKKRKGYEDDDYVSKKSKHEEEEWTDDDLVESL
active: [10] -0.24
inactive: erlotinib -0.022 | [1] 0.021 | [2] 0.034 | [3] -0.016 | [4] -0.045 | [5] 0.031 | [6] 0.022 | [7] -0.004 | [8] -0.011 | [9] -0.015 | IRAK-1-4 Inhibitor I -0.01 | ibrutinib -0.04 | ralimetinib -0.04 | [11] -0.009 | [12] 0.084 | [13] -0.053 | pinometostat 0.022 | [14] 0.045 | [15] -0.01

CASP3 (UniProt P42574)
inactive: erlotinib -0.014 | [1] -0.021 | [2] 0.238 | [3] 0.006 | [4] -0.005 | [5] -0.001 | [6] 0.086 | [7] 0.015 | [8] -0.028 | [9] 0.093 | IRAK-1-4 Inhibitor I 0.074 | ibrutinib 0.008 | [10] 0 | ralimetinib -0.022 | [11] 0.043 | [12] 0.048 | [13] 0.067 | pinometostat -0.076 | [14] 0.011 | [15] 0.05

CD151 (UniProt P48509)
inactive: erlotinib -0.035 | [1] 0.029 | [2] 0.045 | [3] 0.103 | [4] -0.021 | [5] 0.069 | [6] 0.021 | [7] -0.125 | [8] -0.021 | [9] 0.113 | IRAK-1-4 Inhibitor I -0.077 | ibrutinib 0.012 | [10] 0.025 | ralimetinib 0.013 | [11] -0.021 | [12] -0.017 | [13] 0.027 | pinometostat -0.054 | [14] 0.082 | [15] 0.083

CELF2 isoform 3 (UniProt O95319)
UniProt O95319, sequence (O95319 whole entry, looked up): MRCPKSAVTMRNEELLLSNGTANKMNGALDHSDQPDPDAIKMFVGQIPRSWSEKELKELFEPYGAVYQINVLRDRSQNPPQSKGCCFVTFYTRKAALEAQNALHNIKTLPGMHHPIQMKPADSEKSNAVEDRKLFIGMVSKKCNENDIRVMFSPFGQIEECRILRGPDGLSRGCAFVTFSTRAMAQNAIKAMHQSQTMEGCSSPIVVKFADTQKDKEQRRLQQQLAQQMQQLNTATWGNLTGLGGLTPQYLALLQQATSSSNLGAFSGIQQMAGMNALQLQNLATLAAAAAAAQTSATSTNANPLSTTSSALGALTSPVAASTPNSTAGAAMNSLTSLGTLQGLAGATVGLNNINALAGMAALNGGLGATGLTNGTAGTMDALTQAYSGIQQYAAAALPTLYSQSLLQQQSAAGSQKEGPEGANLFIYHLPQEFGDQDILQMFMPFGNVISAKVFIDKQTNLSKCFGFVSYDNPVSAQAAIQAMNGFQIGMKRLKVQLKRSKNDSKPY
active: [15] 0.418
inactive: erlotinib -0.042 | [1] -0.044 | [2] 0 | [3] 0.045 | [4] 0.004 | [5] 0.047 | [6] 0.021 | [7] 0.064 | [8] -0.022 | [9] 0.086 | IRAK-1-4 Inhibitor I 0.009 | ibrutinib -0.022 | [10] 0.009 | ralimetinib 0.055 | [11] -0.003 | [12] -0.015 | [13] 0.249 | pinometostat -0.047 | [14] -0.027

CCAR2 isoform 2 (UniProt Q8N163)
UniProt Q8N163, sequence (Q8N163 whole entry, looked up): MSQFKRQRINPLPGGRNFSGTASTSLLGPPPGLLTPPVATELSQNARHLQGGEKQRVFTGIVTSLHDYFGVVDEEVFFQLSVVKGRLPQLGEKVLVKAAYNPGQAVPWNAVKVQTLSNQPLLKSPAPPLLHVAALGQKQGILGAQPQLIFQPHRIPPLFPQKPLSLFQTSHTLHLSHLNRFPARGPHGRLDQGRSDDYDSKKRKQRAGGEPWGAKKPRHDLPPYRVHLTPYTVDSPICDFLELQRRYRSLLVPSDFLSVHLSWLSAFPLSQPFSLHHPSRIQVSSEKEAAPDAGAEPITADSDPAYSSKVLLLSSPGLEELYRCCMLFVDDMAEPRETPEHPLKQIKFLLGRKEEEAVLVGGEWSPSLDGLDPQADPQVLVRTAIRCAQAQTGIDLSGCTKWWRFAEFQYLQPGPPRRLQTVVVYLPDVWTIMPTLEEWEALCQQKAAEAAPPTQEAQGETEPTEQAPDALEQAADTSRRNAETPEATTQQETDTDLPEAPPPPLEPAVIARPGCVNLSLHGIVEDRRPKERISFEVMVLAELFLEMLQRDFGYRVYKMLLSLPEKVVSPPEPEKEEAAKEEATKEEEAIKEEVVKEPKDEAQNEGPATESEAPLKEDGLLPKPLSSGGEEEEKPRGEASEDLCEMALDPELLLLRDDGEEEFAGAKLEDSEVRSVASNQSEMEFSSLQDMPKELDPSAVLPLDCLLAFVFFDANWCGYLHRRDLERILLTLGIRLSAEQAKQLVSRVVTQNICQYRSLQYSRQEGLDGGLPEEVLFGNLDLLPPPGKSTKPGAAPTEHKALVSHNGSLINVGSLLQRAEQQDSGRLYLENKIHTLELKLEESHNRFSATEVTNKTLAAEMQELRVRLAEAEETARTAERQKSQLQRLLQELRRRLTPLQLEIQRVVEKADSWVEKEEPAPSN
active: [12] -0.477
inactive: erlotinib 0.027 | [1] 0.063 | [2] 0.033 | [3] -0.014 | [4] 0.071 | [5] 0 | [6] 0.014 | [7] -0.039 | [8] 0.001 | [9] 0.007 | IRAK-1-4 Inhibitor I -0.111 | ibrutinib -0.061 | [10] -0.037 | ralimetinib 0.027 | [11] -0.222 | [13] -0.004 | pinometostat -0.039 | [14] 0.111 | [15] -0.252

CBX5 (UniProt P45973)
UniProt P45973, sequence (P45973 whole entry, looked up): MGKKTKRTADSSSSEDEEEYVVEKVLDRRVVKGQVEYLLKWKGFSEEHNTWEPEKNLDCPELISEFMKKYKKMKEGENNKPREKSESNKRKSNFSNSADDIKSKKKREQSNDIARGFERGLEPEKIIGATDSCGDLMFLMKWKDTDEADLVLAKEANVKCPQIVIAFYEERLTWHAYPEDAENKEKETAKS
inactive: erlotinib -0.018 | [1] 0.08 | [2] 0 | [3] 0.043 | [4] 0.111 | [5] 0.025 | [6] 0.003 | [7] -0.028 | [8] -0.002 | [9] -0.015 | IRAK-1-4 Inhibitor I -0.076 | ibrutinib 0.002 | [10] -0.102 | ralimetinib -0.002 | [11] 0.056 | [12] -0.067 | [13] -0.001 | pinometostat -0.058 | [14] -0.024
active: [15] -0.545

COMT (UniProt P21964)
UniProt P21964, sequence (P21964 whole entry, looked up): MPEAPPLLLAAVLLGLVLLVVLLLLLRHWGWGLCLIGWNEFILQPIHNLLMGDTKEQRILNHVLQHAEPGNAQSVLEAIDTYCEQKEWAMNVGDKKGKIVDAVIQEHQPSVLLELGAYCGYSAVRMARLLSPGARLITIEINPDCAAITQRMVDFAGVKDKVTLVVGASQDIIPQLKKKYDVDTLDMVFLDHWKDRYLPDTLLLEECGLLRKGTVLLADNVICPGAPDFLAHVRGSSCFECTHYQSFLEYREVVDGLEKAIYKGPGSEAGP
inactive: erlotinib -0.026 | [1] 0.076 | [2] -0.015 | [3] -0.08 | [4] 0.023 | [5] 0.012 | [6] 0.026 | [7] 0.029 | [8] 0.031 | [9] -0.059 | IRAK-1-4 Inhibitor I 0.01 | ibrutinib -0.032 | [10] -0.065 | ralimetinib -0.043 | [11] -0.007 | [12] 0.006 | [13] -0.039 | pinometostat -0.024 | [14] -0.068 | [15] 0.053

CALCOCO2 isoform 4 (UniProt Q13137)
active: [12] -0.599
inactive: erlotinib -0.081 | [1] 0.018 | [2] -0.08 | [3] 0.059 | [4] 0.022 | [5] -0.043 | [6] -0.003 | [7] -0.057 | [8] -0.016 | [9] -0.052 | IRAK-1-4 Inhibitor I 0.004 | ibrutinib -0.016 | [10] -0.09 | ralimetinib 0.045 | [11] -0.005 | [13] 0.115 | pinometostat 0.054 | [14] 0.045 | [15] -0.065

CHMP4B (UniProt Q9H444)
inactive: erlotinib 0.018 | [1] -0.006 | [2] 0.024 | [3] 0.013 | [4] -0.014 | [5] 0.057 | [6] 0.043 | [7] -0.001 | [8] 0.083 | [9] 0.035 | IRAK-1-4 Inhibitor I 0.068 | ibrutinib -0.024 | [10] 0.015 | ralimetinib 0.039 | [11] 0.015 | [12] 0.014 | [13] -0.003 | pinometostat -0.032 | [14] 0.046 | [15] -0.011

CSNK1D (UniProt P48730)
active: [10] 0.768
inactive: erlotinib 0.033 | [1] -0.02 | [2] -0.143 | [3] 0.011 | [4] -0.05 | [5] 0.051 | [6] 0.165 | [7] 0.258 | [8] -0.035 | [9] -0.086 | IRAK-1-4 Inhibitor I -0.041 | ibrutinib 0.002 | ralimetinib 0.216 | [11] -0.001 | [12] -0.138 | [13] 0.077 | pinometostat 0.13 | [14] 0.019 | [15] 0.063

CASTOR2 (UniProt A6NHX0)
UniProt A6NHX0, sequence (A6NHX0 whole entry, looked up): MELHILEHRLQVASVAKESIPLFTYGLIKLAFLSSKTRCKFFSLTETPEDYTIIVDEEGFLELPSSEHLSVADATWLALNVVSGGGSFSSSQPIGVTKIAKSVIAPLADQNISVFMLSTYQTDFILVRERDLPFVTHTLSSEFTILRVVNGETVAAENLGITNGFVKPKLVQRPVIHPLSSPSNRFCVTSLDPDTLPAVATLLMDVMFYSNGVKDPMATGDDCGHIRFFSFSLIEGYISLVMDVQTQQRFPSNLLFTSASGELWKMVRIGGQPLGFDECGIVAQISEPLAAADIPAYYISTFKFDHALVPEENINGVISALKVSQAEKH
inactive: erlotinib -0.026 | [1] 0.117 | [2] 0.013 | [3] 0.018 | [4] -0.031 | [5] 0.017 | [6] 0.029 | [7] -0.017 | [8] -0.065 | [9] -0.002 | IRAK-1-4 Inhibitor I 0.078 | ibrutinib 0.046 | [10] 0.008 | ralimetinib -0.006 | [11] 0.016 | [12] 0.031 | [13] 0.046 | pinometostat -0.013 | [14] -0.004 | [15] 0.019

CDK9 isoform 2 (UniProt P50750)
UniProt P50750, sequence (P50750 whole entry, looked up): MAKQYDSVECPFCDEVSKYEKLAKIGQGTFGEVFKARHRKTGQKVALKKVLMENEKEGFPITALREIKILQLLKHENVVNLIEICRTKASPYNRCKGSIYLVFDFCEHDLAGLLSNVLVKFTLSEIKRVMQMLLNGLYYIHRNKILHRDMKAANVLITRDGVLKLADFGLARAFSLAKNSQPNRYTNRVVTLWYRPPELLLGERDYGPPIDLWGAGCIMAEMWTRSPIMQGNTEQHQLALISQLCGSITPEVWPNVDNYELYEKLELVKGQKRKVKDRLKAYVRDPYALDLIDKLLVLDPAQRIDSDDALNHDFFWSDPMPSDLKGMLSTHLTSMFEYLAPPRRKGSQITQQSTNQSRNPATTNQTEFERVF
inactive: erlotinib 0.043 | [1] -0.005 | [2] -0.174 | [3] 0.024 | [4] -0.084 | [5] 0.05 | [6] 0.059 | [7] -0.076 | [8] -0.001 | [9] -0.059 | IRAK-1-4 Inhibitor I -0.02 | ibrutinib -0.017 | [10] 0.233 | ralimetinib -0.008 | [11] 0 | [12] -0.113 | [13] 0.044 | pinometostat 0.157 | [14] -0.03 | [15] -0.144

CDK12 (UniProt Q9NYV4)
UniProt Q9NYV4, sequence (Q9NYV4 whole entry, looked up): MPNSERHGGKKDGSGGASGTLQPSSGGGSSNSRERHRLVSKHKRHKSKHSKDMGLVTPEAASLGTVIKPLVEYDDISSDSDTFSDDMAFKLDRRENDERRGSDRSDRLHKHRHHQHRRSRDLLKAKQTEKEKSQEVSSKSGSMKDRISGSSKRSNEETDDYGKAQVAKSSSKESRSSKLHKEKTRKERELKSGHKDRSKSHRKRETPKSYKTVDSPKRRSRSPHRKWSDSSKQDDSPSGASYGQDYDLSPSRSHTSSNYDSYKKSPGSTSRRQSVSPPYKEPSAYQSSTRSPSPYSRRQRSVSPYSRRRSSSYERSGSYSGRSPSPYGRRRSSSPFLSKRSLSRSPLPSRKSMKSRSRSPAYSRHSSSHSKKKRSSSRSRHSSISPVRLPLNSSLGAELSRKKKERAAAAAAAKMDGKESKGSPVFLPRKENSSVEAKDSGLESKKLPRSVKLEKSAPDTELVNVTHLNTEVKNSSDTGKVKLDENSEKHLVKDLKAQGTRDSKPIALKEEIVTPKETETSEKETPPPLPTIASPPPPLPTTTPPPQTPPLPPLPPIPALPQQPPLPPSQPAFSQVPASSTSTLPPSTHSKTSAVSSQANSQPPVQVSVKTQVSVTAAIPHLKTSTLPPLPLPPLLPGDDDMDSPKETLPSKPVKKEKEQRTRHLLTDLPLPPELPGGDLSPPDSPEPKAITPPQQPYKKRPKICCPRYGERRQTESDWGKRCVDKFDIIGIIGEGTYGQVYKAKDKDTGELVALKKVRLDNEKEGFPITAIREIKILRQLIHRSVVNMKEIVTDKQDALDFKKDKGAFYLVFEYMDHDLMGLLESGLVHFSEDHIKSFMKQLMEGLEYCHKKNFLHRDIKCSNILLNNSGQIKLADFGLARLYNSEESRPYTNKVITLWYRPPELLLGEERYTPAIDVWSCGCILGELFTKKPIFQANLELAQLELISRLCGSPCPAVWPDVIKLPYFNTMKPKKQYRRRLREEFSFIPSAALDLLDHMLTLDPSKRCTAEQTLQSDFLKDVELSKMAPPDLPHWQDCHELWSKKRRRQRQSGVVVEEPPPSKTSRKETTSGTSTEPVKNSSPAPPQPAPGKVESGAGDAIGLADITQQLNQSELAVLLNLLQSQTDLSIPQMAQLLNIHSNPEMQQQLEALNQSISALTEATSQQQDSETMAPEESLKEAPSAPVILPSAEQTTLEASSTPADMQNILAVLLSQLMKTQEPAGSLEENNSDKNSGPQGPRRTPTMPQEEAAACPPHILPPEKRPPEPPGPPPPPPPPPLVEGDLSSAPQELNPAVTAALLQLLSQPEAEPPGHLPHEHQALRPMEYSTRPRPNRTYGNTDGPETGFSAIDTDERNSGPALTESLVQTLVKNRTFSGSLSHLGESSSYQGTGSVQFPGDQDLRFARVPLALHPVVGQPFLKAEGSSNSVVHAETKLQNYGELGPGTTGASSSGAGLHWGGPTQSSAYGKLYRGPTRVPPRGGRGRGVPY
inactive: erlotinib -0.049 | [1] 0.001 | [2] -0.44 | [3] 0.076 | [4] -0.06 | [5] -0.053 | [6] -0.066 | [7] -0.23 | [8] -0.077 | [9] -0.187 | IRAK-1-4 Inhibitor I -0.179 | ibrutinib 0.008 | [10] -0.566 | ralimetinib 0.138 | [11] 0.067 | [12] -0.211 | [13] 0.006 | pinometostat 0.399 | [14] 0.041 | [15] -0.014
